Bioassay records (PubChem BioAssay)
Hits are enriched below; roughly 7.5% of the tested compounds scored in any of these assays.
FMDV antiviral: High Throughput Screening for Foot and Mouth Disease Virus Antivirals. FMDV antiviral cell-based qHTS. Potency, µM (doses to about 57.9 µM), hits mostly inhibitors. hit rate 1.2% among 410,000; calls by dose curve; tested in HEK293T cells; also: read-out not given here; nearly all actives have a fitted effect of over 45% in size
FBPA Giardia inh: qHTS Assay for Inhibitors of Fructose-1,6-bisphosphate Aldolase from Giardia Lamblia | purified Giardia FBPA | Potency, µM (top dose mostly 59.6 µM), usual class: inhibitors | hit rate 0.71% among 290,000; also: nearly all actives have a fitted effect of over 55% in size
Target sequence (A8B2U2 whole entry, looked up): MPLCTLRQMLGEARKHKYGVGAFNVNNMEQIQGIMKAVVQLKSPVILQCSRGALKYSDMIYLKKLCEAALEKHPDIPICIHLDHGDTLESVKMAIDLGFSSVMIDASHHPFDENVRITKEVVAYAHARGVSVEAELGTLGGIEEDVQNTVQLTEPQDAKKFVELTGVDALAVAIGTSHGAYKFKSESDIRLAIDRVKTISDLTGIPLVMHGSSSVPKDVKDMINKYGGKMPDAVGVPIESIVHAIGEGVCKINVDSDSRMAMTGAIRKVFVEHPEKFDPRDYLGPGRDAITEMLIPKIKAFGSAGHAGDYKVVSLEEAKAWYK
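40 nM FBPA preincubated 10 min at RT with compound (up to 57.5 uM final), then substrate plus GAPDH/TPI/NAD/arsenate coupling and diaphorase/resazurin added. Fluorescence read after 20 min at RT, 525/598 nm.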
HCV inh: qHTS Assay for Inhibitors of Hepatitis C Virus (HCV); Huh7.5.1 HCVcc-Cre infection, luciferase reporter, 44 h; Potency, µM (titrated, usually from 41.8 µM), most hits filed as inhibitors; hit rate 3.4% among 340,000; AID 651820, 2012
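Cells seeded at 1,000/well and cultured 4 h, then compounds added followed by HCVcc-Cre virus (~0.5 moi). After 44 h further culture, luciferase substrate was added, plates held 15 min at room temperature, and luminescence read for 15 sec.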
Vaccinia Venus: qHTS for Stage-Specific Inhibitors of Vaccinia Orthopoxvirus: Venus Reporter Primary qHTS. Vaccinia virus Venus reporter expression, fluorescence. Potency, µM (series often up to 36.5 µM), usual class: inhibitors. hit rate 0.46% among 330,000; calls by dose curve; tested in A549 cells; also: nearly all actives have a fitted effect of over 30% in size
Vaccinia mCherry: qHTS for Stage-Specific Inhibitors of Vaccinia Orthopoxvirus: mCherry Reporter Primary qHTS; Potency, µM (highest dose often 36.5 µM), hits mostly inhibitors; hit rate 0.63% among 310,000; AID 720579, 2013; Vaccinia virus mCherry reporter infection, fluorescence; calls by dose curve; tested in A549 cells; also: nearly all actives have a fitted effect of over 35% in size
HCMV antiviral: qHTS Assay for inhibitors of the human cytomegalovirus (HCMV). HFF cells, HCMV-luciferase reporter, 72 h; hits give low values. hit rate 4.5% among 410,000. activity change, negative = inhibition, % at 57.5 µM; in the data active = activity change below about -60%; inconclusive = no clear call, values can overlap the other calls; inactive = above about -39%
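Steps: HFFs plated, 16 h 37C; compounds added; HCMV-luciferase added to MOI 1 PFU/cell; 72 h 37C; OneGlo reagent, 5 min room temperature; luminescence read, normalized to controls.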
Numbers stand for hits; - = inactive; ? = inconclusive; . = no result shown; [ ] = dose if it differs, or a comment. Unless noted, calls follow the shape of the dose curve; as a rule, active = well fitted curve in the direction sought with a large enough effect; inconclusive = small, poorly fitted or top-dose-only effect, or another doubt; inactive = no such curve, though single readings can be large; an effect the other way counts as inactive or inconclusive.

SMILES	FMDV antiviral	FBPA Giardia inh	HCV inh	Vaccinia Venus	Vaccinia mCherry	HCMV antiviral
COC(=O)C1CCCCN1C(=O)c1cc(COc2cccc3cnccc23)on1 (centres undefined)	.	.	.	.	.	-92.0
COCCNc1nc(NCc2ccccc2)nc2ccsc12	?	.	.	-	?	-61
Cc1cc2ccccc2n1CCNC(=O)c1cc(C(F)(F)F)cc(C(F)(F)F)c1	-	.	.	-	-	-
CC1CCN(C(=O)Cn2c3ccccc3c3nc4n(c(=O)c32)CCCS4)CC1	-	.	-	-	-	-61
O=C(NCc1ccccc1F)[C@H]1[C@H](CO)[C@H]2Cn3c(cccc3=O)[C@H]2N1CC1CC1	.	.	.	.	.	-
Cc1cccc(C)c1NC(=O)c1sc(Cl)nc1C	-	-	-	-	-	-
COc1cc2c(NC3CCN(C(C)C)CC3)nc(N3CCCN(C)CC3)nc2cc1OCCOCCN1CCCC1	.	.	.	3.55µM	?	.
Cc1nc2ccsc2c(=O)n1-c1cccc(Cl)c1	-	.	-	-	-	-
c1ccc2c(c1)[IH]c1ccccc1-2	?	.	0.028µM	11µM	?	-100
CCOC(=O)c1c(-c2ccc(C)o2)csc1NC(=O)CSc1nncs1	.	-	?	-	-	?
Cc1cccc(C)c1-n1nnnc1C(c1ccnc2ccccc12)N1CCOCC1 (centres undefined)	-	.	.	-	-	-
O=C(N/N=C/c1cn(-c2ccccc2)nc1-c1cc2ccccc2o1)c1ccccc1Br	-	-	?	-	-	-
CN(c1cccc(NS(=O)(=O)c2ccccc2)c1)S(C)(=O)=O	-	-	-	-	-	-
Oc1cccc(-c2nc3c4c(ncn3n2)-c2ccccc2CC42CCCC2)c1	?	-	.	18µM	13µM	-93
COc1ccccc1NC(=O)CSc1nc2ccccc2c(=O)n1CCC(=O)NC1CCCCC1	-	.	.	-	-	-
O=C(CSc1nnnn1C1CCCCC1)Nc1cccc(NC(=O)c2ccco2)c1	-	-	?	-	-	-
CCCC(=O)Nc1ccc(Cl)c(NC(=O)CC)c1	-	-	-	-	-	-
COc1cc(NC(=O)c2ccc(S(=O)(=O)N(C)c3ccccc3OC)cc2)cc(OC)c1	-	.	11µM	-	?	-
COc1ccc(NS(=O)(=O)c2ccc(C)c(NC(=O)NC3CCCCC3)c2)cc1	-	-	?	-	-	-
O=C(Nc1ccc(N2CCN(C(=O)c3ccco3)CC2)c(Cl)c1)c1cccnc1	-	-	?	-	-	-
Cc1cc(Nc2cccc(Cl)c2)nc(-c2ccccc2O)n1	?	-	?	-	-	-
C[C@H]1COC(=O)[C@@H](Cc2ccc(F)cc2)C/C=C\C[C@@H](CC(=O)NCCO)C(=O)N1	-	.	3.55µM	-	-	-
CN(Cc1cccc(-c2cccnc2)c1)C(=O)Oc1ccc([N+](=O)[O-])cc1	35µM	.	.	-	-	-
CCSC1=C(C#N)C(c2ccccc2OC)CC(=O)N1 (centres undefined)	-	-	-	-	-	-74.9
O=C(CNC(=O)C12CC3CC(CC(C3)C1)C2)NCc1ccccc1	-	.	-	-	-	-
SMILES	FMDV antiviral	FBPA Giardia inh	HCV inh	Vaccinia Venus	Vaccinia mCherry	HCMV antiviral
COc1ccc(C(=O)Nc2ccc(C3(C#N)CCCC3)cc2)cc1	-	-	5.6µM	-	-	-75
CCOC(=O)C1CCN(C(=S)Nc2cc(OC)c(OC)cc2C(=O)OC)CC1	-	-	?	.	.	-
COc1ccccc1C(=O)N/N=C/c1ccc2c(c1)OCO2	-	-	-	-	-	-
Cn1c2c(c(=O)[nH]c1=O)C(c1ccc(O)cc1)C1=C(N2)c2ccccc2C1=O (centres undefined)	?	-	?	-	-	-99
CCc1ccc(-n2nc(C)c3c2NC(=O)CSC3c2ccc(OC)cc2OC)cc1 (centres undefined)	-	.	.	-	-	-67
CC(C)[C@H](NC(=O)c1ccccc1)C(=O)OCC(=O)c1ccc2c(c1)NC(=O)CO2	-	-	-	.	.	-
CCn1nc(NC(=O)c2ccccc2)c2cc3cccc(C)c3nc21	-	-	25µM	-[7.34 µM]	-[7.34 µM]	-
CN(C)c1cc(C(F)(F)F)nc(-c2ccccn2)n1	-	-	-	.	.	-
CC(C)c1ccc(NC(=O)C2Cc3c(-c4cccc(F)c4)ccnc3O2)cc1 (centres undefined)	-	.	.	-	-	-76
CC(C)(C)OC(=O)NCc1ccc(CNC(=O)c2nc[nH]c2C(=O)N2CCN(c3ccccc3)CC2)cc1	20µM	.	?	?	-	-
COC(=O)c1cnn(-c2ccc(F)cc2F)c1/C=N/NC(N)=S	?	-	10µM	.	.	-
CCC(=Nc1ccc(OC)cc1OC)c1c(O)n(C)c(=O)n(C)c1=O	31.6µM	-	?	-	-	-
CCCCN1C(=O)C(CC(=O)NCC2CCCCC2)CC(C(=O)N(C)C)=C1C (centres undefined)	-	.	.	-	-	-105
Cc1csc2nc(COC(=O)c3ccc(NC(=O)C(C)Oc4ccccc4)cc3)cc(=O)n12 (centres undefined)	-	.	.	-	-	-
Cc1cc(C)n2c(SCC(=O)N(CCC#N)c3ccc4c(c3)OCCO4)nnc2n1	-	.	.	-	-	-
CCCN1C(=O)COc2ccc(C(=O)c3ccccc3C(=O)O)cc21	-	-	-	-	-	-
CCCC(=O)Nc1nc2ccc3nc(C)sc3c2s1	-	-	?	-	?	-
Cc1cc2ccccc2c[n+]1C	.	.	.	-	-	.
